# Hits are enriched below; roughly 9.4% of the tested compounds scored in any of these assays.
# FLuc counter = qHTS profiling assay for firefly luciferase inhibitor/activator using purifed enzyme and Km concentrations of substrates (counterscreen for miR-21 project) | purified FLuc, Km substrates, luminescence inhibition | 360,000 compounds, 6.9% hits | Luciferin 4-monooxygenase (Photinus pyralis), P08659 | AID 588342, 2011 | Potency, µM (series often up to 57.5 µM), inactives show top-dose activity change, negative = inhibition, most hits filed as inhibitors;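 note: plate controls were vehicle for no effect and reference inhibitor for full effect; nearly all actives have a fitted effect of over 55% in size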
# Target sequence (P08659 whole entry, looked up): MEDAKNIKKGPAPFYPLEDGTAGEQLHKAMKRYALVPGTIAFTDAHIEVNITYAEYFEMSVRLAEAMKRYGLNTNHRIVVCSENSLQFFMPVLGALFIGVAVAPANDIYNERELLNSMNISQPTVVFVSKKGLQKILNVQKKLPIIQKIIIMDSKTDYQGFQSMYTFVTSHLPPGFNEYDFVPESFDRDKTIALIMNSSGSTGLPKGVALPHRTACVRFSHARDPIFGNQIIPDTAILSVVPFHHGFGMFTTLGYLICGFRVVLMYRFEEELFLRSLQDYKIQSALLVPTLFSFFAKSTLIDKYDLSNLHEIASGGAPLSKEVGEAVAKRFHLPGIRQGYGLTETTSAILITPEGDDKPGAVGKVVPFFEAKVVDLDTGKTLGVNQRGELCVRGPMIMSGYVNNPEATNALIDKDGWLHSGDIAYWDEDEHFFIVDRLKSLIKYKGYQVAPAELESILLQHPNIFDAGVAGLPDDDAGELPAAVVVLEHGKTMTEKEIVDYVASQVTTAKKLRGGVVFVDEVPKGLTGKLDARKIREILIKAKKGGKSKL
#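 Biochemical qHTS of compounds, final roughly 60 µM downward over six points, against 10 nM purified firefly luciferase using Km concentrations of substrates (10 uM D-luciferin, 10 uM ATP) in Tris acetate pH 7.5 buffer; luminescence output.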
# Rab9 promoter act = qHTS Assay for Rab9 Promoter Activators; Potency, µM (series often up to 9.22 µM), for inactives: at the highest dose activation, negative = inhibition, most hits filed as activators; 320,000 compounds, 2.8% hits; Huh7 Rab9 promoter-luciferase reporter, luminescence, 24 h; note: % of control where 0% means no effect; nearly all actives have a fitted effect of over 60% in size
#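 Rab9 promoter-driven luciferase in stably transfected Huh7 cells; 1500 cells/well rested 2 h, exposed to compound in DMSO for 24 h at 37 °C, 5% CO2. Luminescence read 10 min after adding luciferase reagent at ambient temperature.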
# NPC1 prom act = qHTS Assay for NPC1 Promoter Activators. Potency, µM (titrated, usually from 9.22 µM), for the others: at the top dose activation, usual class: activators. Huh7 NPC1 promoter luciferase reporter, 24 h. 320,000 compounds, 2.4% hits; note: % of control where 0% means no effect; nearly all actives have a fitted effect of over 60% in size
#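 Luminescence from an NPC1 promoter-driven luciferase reporter in stably transfected Huh7 cells was measured after 24 h compound treatment at 37 °C, followed by 10 min ambient incubation with luciferase detection reagent.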
# ELG1 genotoxic = qHTS screen for small molecules that induce genotoxicity in human embryonic kidney (HEK293T) cells expressing luciferase-tagged ELG1. HEK293T ELG1-luciferase reporter, luminescence, 16 h. Potency, µM (doses to about 46 µM), for inactives: top-dose activity change, positive = activation, hits mostly activators. 330,000 compounds, 1.3% hits; note: % of control where 0% means no effect; nearly all actives have a fitted effect of over 60% in size
#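 Luminescence read-out: rising ELG1-luciferase signal, reflecting elevated ELG1 protein under genetic stress, flags genotoxic compounds. Cells were treated for 16 hr at 37 °C before ONE-Glo detection.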
# ELG1 repair inh = qHTS screen for small molecules that inhibit ELG1-dependent DNA repair in human embryonic kidney (HEK293T) cells expressing luciferase-tagged ELG1. HEK293T ELG1-luciferase reporter, luminescence, 16 h; DNA damage induced by 5-fluorouridine. 330,000 compounds, 2.3% hits. Potency, µM (doses to about 46.1 µM), inactives show at the top dose activity change, negative = inhibition, hits mostly inhibitors; note: % is set by controls: 0 for no effect and ±100 for the full control effect; nearly all actives have a fitted effect of over 55% in size
#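 Overnight (16 hr) co-exposure of 2,000 cells/well to 5-fluorouridine and compound at 37 °C preceded detection. Luciferase was quantified via ONE-Glo luminescence; loss of signal denotes inhibition.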
# SMN2 splice up = qHTS Assay for Enhancers of SMN2 Splice Variant Expression; HEK293 SMN2-luciferase splicing reporter, luminescence, 30-36 h; Potency, µM (highest dose often 46.1 µM), for the others: top-dose activity change, positive = activation, usual class: activators; 210,000 compounds, 2.8% hits; AID 1458, 2008; note: % of control where 0% means no effect; nearly all actives have a fitted effect of over 55% in size
#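 HEK293 cells carry an SMN2 minigene-luciferase reporter in which exon 7 inclusion puts luciferase in frame. Cells were seeded at 2000 cells/well, attached for 10-12 hours, then exposed to compounds for 30-36 hours at 37C before ONE-Glo luminescence.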
# An asterisk follows results filed as active; ? = inconclusive; nt = no result shown; ! = not active in a repeat; [ ] = dose if it differs, or a comment. Calls come from the whole dose curve; as a rule, active = well fitted curve in the direction sought with a large enough effect; inconclusive = small, poorly fitted or top-dose-only effect, or another doubt; inactive = no such curve, though single readings can be large; an effect the other way counts as inactive or inconclusive. Potency is the fitted concentration of half-maximal effect.
SMILES,FLuc counter,Rab9 promoter act,NPC1 prom act,ELG1 genotoxic,ELG1 repair inh,SMN2 splice up
Cc1ccc(/C=C/C(=O)Nc2ccncc2)o1,17µM*,2%,4%,3%,12%,2%
O=C(Nc1nccs1)C(=O)c1c[nH]c2ccccc12,7.6µM*,3.2µM*,?,8.2µM*,?,?
Cc1ccc(-c2nc3[nH]c(=O)cc(NC(=O)C(C)C)n3n2)cc1,-2%,-6%,1%,0%,-7%,nt
CCc1ccc(Sc2cc(C(=O)O)c3ccccc3n2)cc1,15µM*,nt,nt,nt,nt,nt
N#C/C(=C\c1ccncc1)c1ccccn1,-3%,6%,-3%,-4%,-21%,nt
Cc1ccc(-c2csc(=S)[nH]2)cc1,?,?,3.2µM*,?,?,nt
CC1=C(C(=O)Nc2cccc(C(=O)NCc3ccccc3C)c2)SCCO1,-8%,1%,-2%,-4%,-16%,nt
COc1cc(CN(C(=O)COc2ccccc2Cl)c2ccccn2)cc(OC)c1OC,6%,nt,nt,nt,nt,nt
Nc1nc(CCl)nc(Nc2ccc3ccccc3c2)n1,3µM*,-54%,-37%,28%,2%,nt
O=C(Nc1nnc(C2CC2)s1)c1ccc(S(=O)(=O)c2ccccc2)cc1,2%,-3%,1%,0%,9%,-14%
COc1cccc(CNS(=O)(=O)c2ccc(N3CCCCS3(=O)=O)cc2)c1,2%,nt,nt,nt,nt,nt
CCC(=O)Nc1ccc(N2CCN(C(=O)c3ccco3)CC2)c(Cl)c1,-1%,-4%,-3%,-3%,?,nt
Cc1nc(SCc2nc3ccc(F)cc3[nH]2)c2oc3ccccc3c2n1,nt,nt,nt,-1%,?,nt
COc1ccc(NC(=O)C2=C(C)Nc3nc(SCc4ccc(C)cc4C)nn3C2c2cccc(OC)c2OC)cc1 (centres undefined),3%,nt,nt,nt,nt,nt
S=C1N[C@H](c2ccccc2)N[C@H](c2ccccc2)S1,nt,nt,nt,nt,nt,-12%[9.22 µM]
CCCCN1C(=O)c2ccc(C(=O)Nc3cccc(C)c3C)cc2C1=O,0%,-4%,1%,11%,19%,-6%
COc1ccc(-c2nc(-c3ccccc3)c(-c3ccccc3)[nH]2)cc1Br,-9%,nt,nt,nt,nt,-11%
COc1ccc(/C=N/NC(=O)c2cc3c(OC)ccc(OC)c3[nH]2)cc1O,11µM*,-6%,-19%,-5%,?,nt
CC(C)(C)c1cc(C(C)(C)C)c2oc(=O)c(-c3nc4ccccc4[nH]3)cc2c1,6%,nt,nt,nt,nt,nt
COc1cccc(C2N=C(c3ccccc3C)NO2)c1OC (centres undefined),9.5µM*,12%,19%,?,?,nt
Cc1nn(C)c(C)c1S(=O)(=O)N(CC(=O)N1CCN(c2ccccc2)CC1)c1ccc(C(C)C)cc1,-7%,nt,nt,nt,nt,-1%
COc1ccc2c(c1)C(=O)[C@@H](OC(=O)NCCOc1ccccc1)[C@H](c1ccc(OC)c(Br)c1)O2,nt,nt,nt,nt,nt,0%
COc1cccc(N2CCc3c(C)nc4ccc(Cl)cc4c32)c1,-1%,-6%,-8%,-17%,23µM*,nt
CN(C)c1cccc(-c2nnc(SCCCC#N)o2)c1,6.7µM*,2.2µM*,3.2µM*,?,?,11µM*
Cc1cccc2nc(COc3ccc(-c4ccccc4)cc3)cn12,11µM*,?,26%,10%,?,nt
SMILES,FLuc counter,Rab9 promoter act,NPC1 prom act,ELG1 genotoxic,ELG1 repair inh,SMN2 splice up
CC(C)C(Nc1ncnc2c1oc1ccccc12)C(=O)O (centres undefined),-16%,1%,-2%,5%,6%,nt
CCCOc1ccc(CNC(=O)CN2C(=O)c3cccnc3Oc3ccc(C)cc32)cc1,-11%,nt,nt,nt,nt,nt
COc1ccc(-c2cn3nc(SCC(=O)Nc4ccc(C)c(Cl)c4)ccc3n2)cc1,2.7µM*,nt,nt,nt,nt,nt
COc1ccc(-c2cc(=O)c3cc(OC)ccc3o2)cc1,0.21µM*,0.25µM*,0.5µM*,?,?,0.89µM*!
CN(/N=C/c1ccc2c(c1)OCO2)c1ccccc1,6.7µM*,2.8µM*,4µM*,?,?,20µM*
O=c1c(=NNc2ccccc2Cl)c(=O)c2ccccc12,0.076µM*,?,3.2µM*,?,?,-15%
COc1cccc(-c2ccnc3c(-c4ccc(F)cc4)c(C)nn23)c1,8.5µM*,nt,nt,nt,nt,15%
O=C(CSc1nnc(-c2ccco2)n1Cc1ccccc1)c1ccccc1,12µM*,1.4µM*,4.5µM*,?,?,7%
COc1cc(/C=C/c2cc(C(=O)O)c3ccccc3n2)ccc1OC(F)F,0.43µM*,3.2µM*,3.2µM*,3%,?,nt
CC1(C)Cc2ccccc2C(N/N=C/c2ccc(Cl)cc2)=N1,17µM*,-3%,-2%,-5%,-2%,-8%
CNc1ccc(/C=C2\CSc3ccccc3C2=O)cc1[N+](=O)[O-],0.76µM*,14%,10%,?,?,-51%
CCCn1cnc2cc(NCc3ccccn3)ccc21,12µM*,3.2µM*,3.2µM*,?,?,13µM*
N#Cc1ccc(CS(=O)(=O)c2nnnn2-c2ccccc2)cc1,nt,nt,nt,nt,nt,7%
COC(=O)CSc1nc2cc3c(cc2cc1C)OCCO3,-15%,9%,-10%,1%,-10%,1%
COc1ccccc1C(=O)O/N=C(\N)c1ccccc1Cl,?,?,4%,?,?,22µM*
CCCn1c(C)nc2c(NCCCN3CCCCC3C)nc(C)nc21 (centres undefined),nt,nt,nt,nt,nt,0%
COc1ccccc1NC(=O)NC(=O)c1ccccc1,1.2µM*,?,2.5µM*,?,?,nt
COc1cc(C(=O)Nc2ccc3nc(N4CCOCC4)sc3c2)cc(OC)c1OC,-6%,1%,6%,-3%,-20%,nt
COc1ccc(S(=O)(=O)Nc2ccccc2C(=O)N2CCOCC2)cc1F,-1%,4%,9%,0%,-7%,nt
CCc1ccc(CNC(=O)C(CC)n2ccc3cc(S(=O)(=O)N4CCCCC4)ccc32)cc1 (centres undefined),4%,nt,nt,nt,nt,nt
O=C(Nc1ccccc1C(=O)O)c1cccc(NC(=O)c2ccco2)c1,15µM*,13%,4%,-1%,?,nt
CC(=O)Nc1ccc2nc(NC(=O)c3cccnc3)sc2c1,12µM*,?,?,11%,?,nt
Cc1cccc(OC(=O)CSc2nnc(-c3ccc4c(c3)OCO4)o2)c1C,-2%,nt,nt,nt,nt,nt
CCN(CC)C(=N)/C(C#N)=N/Nc1ccc(C)cc1,9.5µM*,2µM*,2µM*,?,?,nt
COc1cccc(/C=C2\Oc3cc(OCC(=O)N4Cc5ccccc5C[C@H]4C(=O)O)ccc3C2=O)c1,3µM*,-1%,0%,0%,6%,nt
